Results taken from PubChem BioAssay (NCATS).
Results filed as inconclusive are left out. The source made the active and inactive calls. Calls come from the whole dose curve; as a rule, active = well fitted inhibition curve with a large enough effect; inconclusive = small, poorly fitted or top-dose-only effect; inactive = flat fitted curve, though single readings scatter.

Key:
Assay in all cases: qHTS profiling for inhibitors of Plasmodium falciparum proliferation (AID 504749); note: nearly all actives have a fitted effect of over 60% in size
Details in all cases: P. falciparum in erythrocytes, SYBR Green DNA, 72 h; series mostly up to 28.7 µM
C2A = test system: C2A
In short: (§1)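 In a 72 h erythrocytic culture (37 C, humidified, 5% CO2) at 2.5% hematocrit and 0.3% starting parasitemia, compounds were tested; SYBR Green I in detergent lysis buffer stained parasite DNA overnight.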

CP185 = test system: CP185
In short: as §1

CP191 = test system: CP191
In short: as §1

CP192 = test system: CP192
In short: as §1

CP194 = test system: CP194
In short: as §1

CP201 = test system: CP201
In short: as §1

CP203 = test system: CP203
In short: as §1

CP211 = test system: CP211
In short: as §1

CP215 = test system: CP215
In short: as §1

CP217 = test system: CP217
In short: as §1

CP237 = test system: CP237
In short: as §1

CP238 = test system: CP238
In short: as §1

CP247 = test system: CP247
In short: as §1

CP250 = test system: CP250
In short: as §1

CP252 = test system: CP252
In short: as §1

CP256 = test system: CP256
In short: as §1

CP260 = test system: CP260
In short: as §1

CP262 = test system: CP262
In short: as §1

CP265 = test system: CP265
In short: as §1

CP266 = test system: CP266
In short: as §1

Measured: Potency
Potency is the fitted concentration of half-maximal effect.

NC(=O)CN1CC(O)CC1=O (centres undefined)
inactive: C2A | CP185 | CP191 | CP192 | CP194 | CP201 | CP203 | CP211 | CP215 | CP217 | CP237 | CP238 | CP247 | CP250 | CP252 | CP256 | CP260 | CP262 | CP265 | CP266

CCCCCCCCCCCCCCCC[N+](C)(C)C
active: C2A 8.91 µM | CP211 13.5 µM | CP237 7.08 µM | CP250 8.91 µM | CP260 5.62 µM | CP265 11.2 µM

C#CC1(O)CCC2C3CCC4=CC(=O)CCC4(C)C3CCC21C (centres undefined)
inactive: C2A | CP185 | CP191 | CP192 | CP194 | CP201 | CP203 | CP211 | CP215 | CP217 | CP237 | CP238 | CP247 | CP250 | CP252 | CP256 | CP260 | CP262 | CP265 | CP266

CCCN1CCC[C@H](c2cccc(O)c2)C1
inactive: C2A | CP185 | CP191 | CP192 | CP194 | CP201 | CP203 | CP211 | CP215 | CP217 | CP238 | CP250 | CP252 | CP256 | CP260 | CP262 | CP265 | CP266

CC(=O)[O][Hg][c]1ccccc1
active: CP185 5.01 µM | CP191 8.91 µM | CP192 9.53 µM | CP194 9.53 µM | CP203 13.5 µM | CP211 15.1 µM | CP215 6.01 µM | CP217 7.08 µM | CP237 4.47 µM | CP238 5.62 µM | CP247 5.62 µM | CP250 7.08 µM | CP252 8.91 µM | CP256 8.91 µM | CP260 3.98 µM | CP265 8.91 µM

COC(C)(C)CCCC(C)C/C=C/C(C)=C/C(=O)OC(C)C (centres undefined)
active: CP237 12.6 µM | CP265 11.2 µM
inactive: C2A | CP185 | CP238 | CP262

Cc1cc(O)ccc1Cl
inactive: C2A | CP185 | CP191 | CP192 | CP194 | CP201 | CP203 | CP211 | CP215 | CP217 | CP237 | CP238 | CP247 | CP250 | CP252 | CP256 | CP260 | CP262 | CP265 | CP266

NC1=NC(=O)N2CC12 (centres undefined)
active: CP260 10 µM
inactive: CP191 | CP192 | CP201 | CP203 | CP215 | CP238 | CP250 | CP252 | CP266

CN1C2CCC1CC(OC(=O)c1cc(Cl)cc(Cl)c1)C2 (centres undefined)
inactive: C2A | CP185 | CP191 | CP192 | CP194 | CP201 | CP203 | CP211 | CP215 | CP217 | CP237 | CP238 | CP247 | CP250 | CP252 | CP256 | CP260 | CP262 | CP265 | CP266

C1CCC(NC2CCCCC2)CC1
inactive: C2A | CP185 | CP191 | CP192 | CP194 | CP201 | CP203 | CP211 | CP215 | CP217 | CP237 | CP238 | CP247 | CP250 | CP252 | CP260 | CP262 | CP265 | CP266

COC(=O)c1cncn1C(C)c1ccccc1 (centres undefined)
inactive: CP192 | CP194 | CP201 | CP203 | CP211 | CP215 | CP262 | CP266

C[C@]12CCC(=O)C(O)=C1CC[C@@H]1[C@H]3CCC(=O)[C@@]3(C)CC[C@@H]12
inactive: CP191 | CP192 | CP194 | CP201 | CP203 | CP211 | CP215 | CP217 | CP237 | CP238 | CP247 | CP252 | CP260 | CP262 | CP266

CC[N+]1(CCOC(=O)C(O)(c2ccccc2)c2ccccc2)CCCCC1
inactive: C2A | CP191 | CP192 | CP194 | CP201 | CP203 | CP211 | CP215 | CP217 | CP237 | CP250 | CP252 | CP260 | CP262 | CP265 | CP266

Cc1ccc(Cl)c(O)c1
inactive: C2A | CP185 | CP191 | CP192 | CP194 | CP201 | CP203 | CP211 | CP215 | CP217 | CP237 | CP238 | CP247 | CP250 | CP252 | CP256 | CP260 | CP262 | CP265 | CP266

c1ccc(C2(c3ccccc3)CC2C2=NCCN2)cc1 (centres undefined)
inactive: C2A | CP185 | CP192 | CP194 | CP201 | CP203 | CP211 | CP215 | CP217 | CP237 | CP238 | CP247 | CP250 | CP252 | CP262 | CP265

O=C(O)C(Cl)Cl
inactive: C2A | CP185 | CP191 | CP192 | CP194 | CP201 | CP203 | CP211 | CP215 | CP217 | CP237 | CP238 | CP247 | CP250 | CP252 | CP256 | CP260 | CP262 | CP265 | CP266

CN[C@@H]1C[C@@H](c2ccc(Cl)c(Cl)c2)c2ccccc21
inactive: C2A | CP191 | CP192 | CP201 | CP238 | CP250

O=C(O)COc1ccccc1
inactive: C2A | CP185 | CP191 | CP192 | CP194 | CP201 | CP203 | CP211 | CP215 | CP217 | CP237 | CP238 | CP247 | CP250 | CP252 | CP256 | CP260 | CP262 | CP265 | CP266

COC(=O)[C@@H](N)CCCN=C(N)N[N+](=O)[O-]
inactive: C2A | CP185 | CP191 | CP192 | CP194 | CP201 | CP203 | CP211 | CP215 | CP217 | CP237 | CP238 | CP247 | CP250 | CP252 | CP256 | CP260 | CP262 | CP265 | CP266

O=[N+]([O-])c1ccc([As](=O)(O)O)cc1
active: CP185 8.91 µM | CP191 6.31 µM | CP194 13.5 µM | CP203 9.53 µM | CP211 7.57 µM | CP215 7.57 µM | CP217 7.94 µM | CP237 7.94 µM | CP238 11.2 µM | CP250 7.08 µM | CP252 7.08 µM | CP256 10 µM | CP260 7.08 µM | CP262 8.49 µM | CP265 10 µM

CN(C)[C@@H]1C(=O)C(C(N)=O)=C(O)[C@@]2(O)C(=O)C3=C(O)c4c(O)cccc4[C@@](C)(O)[C@H]3[C@H](O)[C@@H]12
inactive: CP185 | CP191 | CP192 | CP194 | CP201 | CP211 | CP217 | CP238 | CP247 | CP250 | CP265 | CP266

C=CCN1CC[C@]23CCCCC2[C@H]1Cc1ccc(O)cc13 (some centres undefined)
inactive: C2A | CP185 | CP191 | CP192 | CP194 | CP201 | CP203 | CP211 | CP215 | CP217 | CP238 | CP247 | CP250 | CP252 | CP256 | CP260 | CP262 | CP265 | CP266

CC(C)NC(C)Cc1ccc(I)cc1 (centres undefined)
inactive: C2A | CP185 | CP191 | CP192 | CP194 | CP201 | CP203 | CP211 | CP217 | CP238 | CP247 | CP250 | CP252 | CP256 | CP260 | CP262 | CP265 | CP266

CCCCCCCCCC(CC)c1ccc(S(=O)(=O)O)cc1 (centres undefined)
inactive: C2A | CP185 | CP191 | CP192 | CP194 | CP201 | CP203 | CP211 | CP215 | CP217 | CP237 | CP238 | CP247 | CP250 | CP252 | CP256 | CP260 | CP262 | CP265

CC(=O)OCC1=C(C(=O)O)N2C(=O)[C@@H](N)[C@@H]2SC1
inactive: CP192 | CP194 | CP201 | CP203 | CP211 | CP215 | CP237 | CP260 | CP262 | CP266

CCCCc1ccc(C(=O)O)nc1
inactive: C2A | CP185 | CP191 | CP192 | CP194 | CP201 | CP203 | CP211 | CP215 | CP217 | CP237 | CP238 | CP247 | CP250 | CP252 | CP256 | CP260 | CP262 | CP265 | CP266
